Results on 89 molecules are retold here after publication PMC4336329 (PLoS ONE, 2015).

SMILES strings stand for the structures. The campaign covered roughly 310,000 compounds. About 14,000 (4.5%) showed an effect of 50% or more. Effects have a minus sign here. The list comes from a sample in which strong results are over-represented; it also holds similar structures and randomly drawn compounds.
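Also: peak tail current of the secondary pulse compared with the same well before compound.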

For this experiment, the target named is human ether-à-go-go-related gene (hERG) potassium channel (human, UniProt Q12809). Kind of experiment: primary screen, population patch clamp on CHO cells stably expressing hERG; higher = less effect of the substance.
Chain of human ether-à-go-go-related gene (hERG) potassium channel (Q12809 whole entry, looked up): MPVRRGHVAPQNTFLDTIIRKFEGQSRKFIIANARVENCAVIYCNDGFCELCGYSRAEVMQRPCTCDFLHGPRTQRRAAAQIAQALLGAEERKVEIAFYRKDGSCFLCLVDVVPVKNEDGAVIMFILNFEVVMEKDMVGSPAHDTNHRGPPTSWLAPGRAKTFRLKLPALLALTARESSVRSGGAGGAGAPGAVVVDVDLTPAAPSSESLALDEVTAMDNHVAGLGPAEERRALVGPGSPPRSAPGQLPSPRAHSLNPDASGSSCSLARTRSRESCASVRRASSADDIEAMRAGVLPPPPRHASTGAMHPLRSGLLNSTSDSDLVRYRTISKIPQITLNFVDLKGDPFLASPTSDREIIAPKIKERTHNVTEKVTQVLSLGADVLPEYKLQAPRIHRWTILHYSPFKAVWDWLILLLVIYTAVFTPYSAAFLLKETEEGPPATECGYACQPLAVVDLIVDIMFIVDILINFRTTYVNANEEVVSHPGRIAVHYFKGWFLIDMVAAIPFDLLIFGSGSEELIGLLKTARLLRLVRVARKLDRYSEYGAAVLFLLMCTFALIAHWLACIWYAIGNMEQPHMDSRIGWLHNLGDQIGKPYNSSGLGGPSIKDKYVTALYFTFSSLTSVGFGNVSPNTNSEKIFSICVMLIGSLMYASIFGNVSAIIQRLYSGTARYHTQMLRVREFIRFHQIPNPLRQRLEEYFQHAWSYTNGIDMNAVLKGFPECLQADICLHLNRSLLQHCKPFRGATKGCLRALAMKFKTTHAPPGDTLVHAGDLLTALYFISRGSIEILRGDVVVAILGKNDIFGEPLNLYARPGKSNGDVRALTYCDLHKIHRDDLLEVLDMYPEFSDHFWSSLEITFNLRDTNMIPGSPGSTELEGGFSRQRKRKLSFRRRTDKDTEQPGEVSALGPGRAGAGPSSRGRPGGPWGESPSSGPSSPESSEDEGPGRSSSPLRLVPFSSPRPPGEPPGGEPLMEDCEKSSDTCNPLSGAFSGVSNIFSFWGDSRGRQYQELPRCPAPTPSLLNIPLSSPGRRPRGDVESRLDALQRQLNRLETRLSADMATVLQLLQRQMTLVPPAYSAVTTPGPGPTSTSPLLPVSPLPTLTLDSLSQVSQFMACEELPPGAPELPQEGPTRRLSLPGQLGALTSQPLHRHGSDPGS
For `CCCOc1ccc(C(=O)Nc2ccc(N3CCN(C(=O)c4ccco4)CC3)cc2)cc1`, the “hERG current change (%, negative = inhibition) at 10uM” value stood at 13.2%. Then `O=C(NC(=S)Nc1ccc2oc(=O)ccc2c1)c1cccc(Cl)c1`, with 4.11%; and `CCN1CCN(CCOCCOc2ccccc2)CC1.O=C(O)C(=O)O`, with 10.8%.

As for `Cc1sc(NC(=S)NC(=O)c2ccccc2)c(C#N)c1C`, the “hERG current change (%, negative = inhibition) at 10uM” value was determined as 0.195%. Take `N#CCCN(Cc1cccnc1)C(=O)Nc1ccc(Cl)c(Cl)c1`: the “hERG current change (%, negative = inhibition) at 10uM” value is reported as -26%.

`CCC(Oc1ccccc1)C(=O)Nc1nnc(S(=O)(=O)N2CCCCC2)s1` (centres unmarked): the “hERG current change (%, negative = inhibition) at 10uM” value is reported as 12.8%.

As to `C#CCOCCOCCOCCNc1nc(N2CCN(C(=O)[C@H](CCCCN)n3cc([C@@H](N)CC(C)C)nn3)CC2)nc(N2CCN(C(=O)[C@H](CCCCN)n3cc([C@@H](N)CC(C)C)nn3)CC2)n1.Cl`, the “hERG current change (%, negative = inhibition) at 10uM” value is listed as 4.98%. Then `COc1ccc(-c2nnc(CSc3nc4ccccc4c(=O)n3C)o2)cc1OC`, with -4.89%. Then `CCCCCCCNC(=O)CN1C(=O)CSc2ccc(S(=O)(=O)N3CCOCC3)cc21`, with -17.7%; and `COc1ccc(F)cc1C(=O)C1CCCN(Cc2cccn2-c2ccccn2)C1` (centres unmarked), with -83.5%; and `O=C(CSc1ccc2nnc(-c3ccccn3)n2n1)NCc1ccc2c(c1)OCO2`, with -74.4%. Then `CCCSc1nc2c(c(=O)[nH]c(=O)n2C)n1Cc1ccccc1`, with -17.4%; and `COc1ccc(-c2[nH]ncc2CN2CCSCC2)c(OC)c1`, with 14.7%; and `CN(C)S(=O)(=O)N1CCN(CC(=O)Nc2cc(Cl)ccc2Cl)CC1`, with -50.8%. On to `CC1CCCCN1C(=O)CSc1nnc(-c2ccco2)o1` (centres unmarked), for which the “hERG current change (%, negative = inhibition) at 10uM” value is listed as 2.08%. Take `CCn1cc(C(=O)N[C@@H](CCSC)C(=O)NCCO)c(=O)c2cc3c(cc21)OCO3`: the “hERG current change (%, negative = inhibition) at 10uM” value is given as 20.6%. Then `O=C(C1=C[C@@H](c2ccc(Br)cc2)C[C@@H](OCCCCO)O1)N1CCN(Cc2ccccc2)CC1`, with -91.7%; and `CCOc1ccc(CSC(=N)N)cc1Cl.Cl`, with -15.2%; and `CSCCC(=O)N1CCCC(N(C)CCc2ccccc2)C1` (centres unmarked), with -56.8%. Then `Cc1cc(C(=O)CSc2nc(N)cc(N)n2)c(C)n1-c1cccc(F)c1`, with -14.2%; and `O=C(Nc1ccccc1N1CCOCC1)c1ccc(Br)o1`, with 1.26%; and `COc1ccc(-n2nc3c(c2NC(=O)c2ccc(Br)cc2)CS(=O)C3)cc1` (centres unmarked), with -50.8%. Then `CCCOc1ccc(C(O)C(CN2CCOCC2)c2ccccc2)cc1.Cl` (centres unmarked), with 1.07%; and `O=C1CN(C(=O)CN2CCCC2)C(c2ccccc2)c2cc(Br)ccc2N1` (centres unmarked), with -46.6%.

As to `Fc1cccc(Nc2nc3ccccc3n3cnnc23)c1`, the “hERG current change (%, negative = inhibition) at 10uM” value came to 4.55%.

For `CNC(=S)N1C2CCCC1CC(NC(=O)c1ccc(F)cc1)C2` (centres unmarked), the “hERG current change (%, negative = inhibition) at 10uM” value turned out to be 6.93%. With `CCN(Cc1ccccc1)C(=O)c1cccc(S(=O)(=O)N2CCN(Cc3ccccc3)CC2)c1`, the “hERG current change (%, negative = inhibition) at 10uM” value is given as -19.6%.

For the molecule `O=C(C1=C[C@H](c2ccc(C(F)(F)F)cc2)C[C@H](OCc2ccc(CO)cc2)O1)N1CCCCCCC1`, the “hERG current change (%, negative = inhibition) at 10uM” value stood at -17.7%. Then `CC(=O)NC1=NN(C(C)=O)C(C)(CS(=O)(=O)c2ccc3ccccc3c2)S1` (centres unmarked), with -0.325%. `O=C(CSc1nncn1-c1ccccn1)Nc1ccccc1Cl`: the “hERG current change (%, negative = inhibition) at 10uM” value is 4.16%.

As for `CN(C)CCNc1nc(-c2ccco2)c2c(c1C#N)CC(C)(C)OC2`, the “hERG current change (%, negative = inhibition) at 10uM” value is -55.7%. For the molecule `COc1ccc(C(CCN2CCCC2)c2c(OC)cc(OC)c3c(-c4ccccc4)cc(=O)oc23)cc1` (centres unmarked), the “hERG current change (%, negative = inhibition) at 10uM” value was -52.7%. Turning to `CCOC(=O)C(C)Sc1nc2ccccc2c(=O)n1CC` (centres unmarked), the “hERG current change (%, negative = inhibition) at 10uM” value is -22.4%. As for `O=C(COc1c(Br)cc(Br)c2cccnc12)N1CCc2ccccc2C1`, the “hERG current change (%, negative = inhibition) at 10uM” value was 8.07%.

For `CCN1CCN(c2ccc(S(=O)(=O)N3CCOCC3)cc2NC(=O)CCC(C)C)CC1`, the “hERG current change (%, negative = inhibition) at 10uM” value was -26.3%.

For the molecule `CC(=O)c1cnc(N(C)C)s1`, the “hERG current change (%, negative = inhibition) at 10uM” value was 10%. Then `O=C(O)c1ccc(NCc2nc3ccccc3n2Cc2ccccc2)cc1`, with -4.61%; and `CCCCN(C(=O)c1ccc(Cl)cc1)C1CC2CCC(C1)N2C.Cl` (centres unmarked), with -47.4%.

As to `O=C1c2oc3ccc(Br)cc3c(=O)c2C(c2cccc(F)c2)N1CCO` (centres unmarked), the “hERG current change (%, negative = inhibition) at 10uM” value is -1.34%. Consider `CCOc1ccc(C2c3[nH]c4ccccc4c3C[C@H]3C(=O)N(C4CCN(Cc5ccccc5)CC4)CC(=O)N23)cc1OC` (some centres unmarked), for which the “hERG current change (%, negative = inhibition) at 10uM” value was found to be -5.25%. Then `CCOC(=O)N1CCN(C(=O)C2CC(=O)N(c3ccccc3)C2)CC1` (centres unmarked), with 5.31%; and `COc1ccc(C(=O)N/C(=C\c2cn(C)c3ccccc23)C(=O)N2CCN(C)CC2)cc1`, with -7.61%.

With `O=C(/C=C/c1ccc(F)cc1)NCCNC(=O)/C=C/c1ccc(F)cc1`, the “hERG current change (%, negative = inhibition) at 10uM” value worked out at 35.7%. With `COc1ccc(CC(=O)N2CCc3ccccc3C2)cc1`, the “hERG current change (%, negative = inhibition) at 10uM” value was 3.67%. Then `CSc1sc(-c2n[nH]c(=S)n2C)c2c1C=CCC2`, with -56.8%; and `Cc1ccccc1S(=O)(=O)N(CC(O)CN1CCCCC1)c1ccccc1` (centres unmarked), with -71.7%; and `Cc1c(CN2CCC(CO)(CCOc3ccccc3)CC2)[nH]c2c(Cl)cccc12`, with -60.5%. Then `CC(c1nnc(Sc2nnnn2-c2ccccc2)n1-c1ccc(F)cc1)N(C)C` (centres unmarked), with 3.57%. Then `Cc1c(C)n(C)c2ccc(C(=O)NCCCN3CCCC3)cc12`, with -23.8%; and `COCCN1Cc2cccc(C(=O)NCc3cccnc3)c2C1=O`, with 3.96%.

Turning to `COc1ccc(N2CC(C(=O)NCc3nnnn3-c3ccc(C)c(C)c3)CC2=O)cc1` (centres unmarked), the “hERG current change (%, negative = inhibition) at 10uM” value worked out at -19.6%. Then `Cc1c2cnn(CC(=O)N3CCC4(CC3)OCCO4)c(=O)c2c(C)n1Cc1ccc(F)cc1`, with -7.31%.

As to `Cc1ccc(/C=N/Nc2ccc(Cl)c(C(=O)O)c2)s1`, the “hERG current change (%, negative = inhibition) at 10uM” value is given as 10%. Then `Cc1ccc2nc(NCCC(=O)O)nc(-c3ccccc3)c2c1`, with 3.76%; and `COc1ccccc1NC(=O)N1CCN(c2ccc3nncn3n2)CC1`, with -23.1%. For the molecule `Cc1ccc(C(=O)NCCNS(=O)(=O)c2ccccc2)cn1`, the “hERG current change (%, negative = inhibition) at 10uM” value is 12.7%. Then `O=C(Nc1cccnc1Cl)c1cc(-c2ccccc2O)on1`, with -5.16%; and `CCNc1c(NCC)c(=O)c1=O`, with 15.2%; and `Cc1cc(C)n(-c2nc(C(=O)O)cs2)n1`, with 17.7%. Turning to `Cc1cccc(OCC(O)Cn2c(=N)n(CCN3CCCCC3)c3ccccc32)c1.Cl` (centres unmarked), the “hERG current change (%, negative = inhibition) at 10uM” value is recorded as -80.5%.

In the case of `Cc1ccccc1-c1cc(C(=O)N/N=C/c2cccnc2)c2ccccc2n1`, the “hERG current change (%, negative = inhibition) at 10uM” value is recorded as -3.87%. As for `COc1ccc2nc(SCCN(C)C)[nH]c2c1.Cl`, the “hERG current change (%, negative = inhibition) at 10uM” value is recorded as 12.3%. Then `COCC(=O)Nc1cc(C(=O)Nc2ccccc2C)ccc1Cl`, with -3.92%. For `O=C1C=C(O)CC(c2ccco2)C1` (centres unmarked), the “hERG current change (%, negative = inhibition) at 10uM” value was 9.75%. Then `COc1cccc(NC(=O)CCc2nc(-c3ccccc3F)no2)c1`, with -0.885%; and `COc1ccc(CN2CCN(Cc3ccccc3C(F)(F)F)CC2)c(OC)c1.O=C(O)C(=O)O`, with -74.2%. Then `COc1cc(/C=N/NC(=O)CCc2ccccc2)ccc1O`, with -1.02%. Then `CC1(C)CC(=O)c2cc(OCC(=O)NCCN3CCOCC3)ccc2O1`, with 22.7%; and `O=C(CN1CCN(c2ccc(O)cc2)CC1)Nc1ccc(-c2ccccc2)cc1`, with -5.1%; and `COc1ccc(CCNC(=O)CCCn2c(SCC#N)nc3ccccc3c2=O)cc1OC`, with -12.7%.

Consider `OCCC1CN(Cc2ccon2)CCN1CCc1ccccc1` (centres unmarked), for which the “hERG current change (%, negative = inhibition) at 10uM” value is on record as -19.2%. Then `O=C(/C=C/c1ccc(F)cc1)N1CCN(c2ncccn2)CC1`, with 12.1%. Then `CC(C)N1CCC(N2CCN(Cc3ccc4nonc4c3)CC2CCO)CC1` (centres unmarked), with -27.5%. Then `COc1ccccc1S(=O)(=O)Cc1ccc(C(=O)N2CCN(c3ccccn3)CC2)o1`, with -17.8%. On to `Cc1ccc2nc(C)c3c(c2c1)SCC3`, for which the “hERG current change (%, negative = inhibition) at 10uM” value is -27.4%. On to `CC(C)=CC(=O)N1CCCC(N2CCN(c3ccccc3C)CC2)C1` (centres unmarked), for which the “hERG current change (%, negative = inhibition) at 10uM” value is -16%.

`CC(=O)/C(=N\Nc1ccc(C)cc1)Sc1nncn1C`: the “hERG current change (%, negative = inhibition) at 10uM” value is given as -12.8%. Then `CCC1(Cc2ccccc2)NC(=O)c2ccccc2O1` (centres unmarked), with 2.36%; and `CCOc1cc(C(=O)NCc2ccc(F)cc2)ccc1OCC(=O)N1CCCCC1`, with -37.5%.

Regarding `CC1(C)Cc2c(cnn2-c2cccc(F)c2)C(NC(=O)Cn2cccn2)C1` (centres unmarked), the “hERG current change (%, negative = inhibition) at 10uM” value was -11.5%.

Consider `COc1ccc(C(=O)C[n+]2ccc3c(c2)nc(-c2cc(OC)c(OC)cc2OC)n3C)cc1.[Br-]`, for which the “hERG current change (%, negative = inhibition) at 10uM” value is 6.93%. Take `COc1ccc(-c2nc(-c3ccncc3)no2)cc1`: the “hERG current change (%, negative = inhibition) at 10uM” value is recorded as 10.5%. For the molecule `CC1CCN(c2nc3ccc(C(=O)NCCCN4CCCCC4C)cc3s2)CC1` (centres unmarked), the “hERG current change (%, negative = inhibition) at 10uM” value is -59%. Then `CCCCCCCCCCOC(=O)Cn1c(COc2ccccc2)[n+](C)c2ccccc21.[Cl-]`, with -76.1%. Then `Cc1ccc(C)c(NC(=O)C(NCC(C)(C)N2CCOCC2)c2ccccc2)c1` (centres unmarked), with -62.6%; and `CCN(CC)c1ccc(CN2CCC(C(=O)NCc3ccc(C)cc3)CC2)cc1.O=C(O)C(=O)O`, with -65.3%. For the molecule `O=C(CSc1nc2ccccc2c(=O)n1Cc1ccco1)N1CCCC1`, the “hERG current change (%, negative = inhibition) at 10uM” value is -77.1%.

As for `Cc1sc2ncnc(SCC(=O)N3CCN(C(=O)c4ccco4)CC3)c2c1C`, the “hERG current change (%, negative = inhibition) at 10uM” value is listed as -70.1%. Then `COc1ccccc1NS(=O)(=O)c1ccc(N/N=C(\C)C(C)C)c([N+](=O)[O-])c1`, with 9.29%.
